Data reported in PubChem BioAssay (Tox21).
Inconclusive results are not listed. Activity calls are given as the source filed them. The call rests on the fitted dose curve; in most records, active means well fitted curve in the direction sought with a large enough effect in the repeat runs; inconclusive means weak or mixed curves; inactive means no such curve, though single readings can be large; an effect the other way counts as inactive or inconclusive.

How the values were obtained:
[1] = A CellTox Green Cytotoxicity Assay to monitor cytotoxicity in HepG2 cells - 0 hour (AID 1224882); further: nearly all actives have a fitted effect of over 35% in size
Procedure, shortened: (§1)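 Read-out is fluorescence of a cyanine dye excluded from live cells that stains DNA of dead HepG2 cells, with signal proportional to cytotoxicity. Plates were read at 0, 8, 16, 24, 32 and 40 h after compound addition.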

[2] = A CellTox Green Cytotoxicity Assay to monitor cytotoxicity in HepG2 cells - 32 hour (AID 1224883); further: nearly all actives have a fitted effect of over 50% in size
Procedure, shortened: as §1

[3] = A CellTox Green Cytotoxicity Assay to monitor cytotoxicity in HEK293 cells - 8 hour (AID 1224884); further: nearly all actives have a fitted effect of over 35% in size
Procedure, shortened: (§2)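 Nonlytic real-time cytotoxicity: HEK293 + CellTox Green reagent plated, 5 h preincubation, pintool compound addition (23 nL in DMSO), 37 C for 40 h, fluorescence measured at successive time points.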

[4] = qHTS RealTime-Glo MT Cell Viability Assay in HepG2 cells - 16 hour (AID 1224885); further: nearly all actives have a fitted effect of over 50% in size
Procedure, shortened: (§3)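 qHTS, HepG2, 600 cells/well, RealTime-Glo (NanoLuc + prosubstrate) added with cells; 5 h preincubation; DMSO compound addition; 37 C; luminescence at 0/8/16/24/32/40 h.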

[5] = qHTS RealTime-Glo MT Cell Viability Assay in HEK293 cells - 24 hour (AID 1224886); further: top concentration of the series differs between compounds; nearly all actives have a fitted effect of over 50% in size
Procedure, shortened: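 Assay medium contained NanoLuc luciferase plus cell-permeant prosubstrate, added with HEK293 cells at 600 cells/well. After 5 h at 37 C/5% CO2 compounds were added; plates stayed at 37 C for 40 h with serial luminescence reads.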

[6] = qHTS RealTime-Glo MT Cell Viability Assay in HEK293 cells - 8 hour (AID 1224887); further: top concentration of the series differs between compounds; nearly all actives have a fitted effect of over 50% in size
Procedure, shortened: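 Cells were seeded together with NanoLuc luciferase and a prosubstrate that viable cells reduce to a luciferase substrate. After a 5 h incubation at 37 C/5% CO2, compounds were added and luminescence was measured repeatedly during 40 h of treatment.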

[7] = A CellTox Green Cytotoxicity Assay to monitor cytotoxicity in HEK293 cells - 16 hour (AID 1224888); further: nearly all actives have a fitted effect of over 35% in size
Procedure, shortened: as §2

[8] = qHTS RealTime-Glo MT Cell Viability Assay in HepG2 cells - 0 hour (AID 1224889); further: nearly all actives have a fitted effect of over 50% in size
Procedure, shortened: as §3

[9] = A CellTox Green Cytotoxicity Assay to monitor cytotoxicity in HepG2 cells - 8 hour (AID 1224890); further: nearly all actives have a fitted effect of over 45% in size
Procedure, shortened: as §1

[10] = qHTS assay to identify small molecule antagonists of the estrogen receptor alpha (ER-alpha) signaling pathway using the BG1 cell line in the presence of 0.1 nM 17-beta-estradiol - cell viability counter screen (AID 1259241); further: nearly all actives have a fitted effect of over 40% in size
Procedure, shortened: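 Cytotoxicity counter-screen: live-cell protease activity measured by fluorescence (30 min reagent step) in the same wells. Cells were VM7Luc4E2 with endogenous ER-alpha and ERE-driven luciferase, treated 22 hr at 37C alongside 0.1 nM 17beta-estradiol final.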

Measured: Potency

CO[Si](C)(C)OC
inactive: [1] | [2] | [3] | [4] | [5] | [6] | [7] | [8] | [9] | [10]

CCN(CC)C(=O)N(CC)CC
inactive: [1] | [2] | [3] | [4] | [5] | [6] | [7] | [8] | [9]

NC(=O)NS(=O)(=O)c1ccc(Cl)cc1
inactive: [1] | [2] | [3] | [4] | [5] | [6] | [7] | [8] | [9] | [10]

CC(C)NC[C@@H](O)COc1cccc2ccccc12
inactive: [1] | [2] | [3] | [4] | [5] | [6] | [7] | [8] | [9]

ICCc1ccccc1
inactive: [1] | [2] | [3] | [4] | [5] | [6] | [7] | [8] | [9] | [10]

CN1CCN(C2=Nc3cc(F)ccc3Cc3ccccc32)CC1
inactive: [1] | [2] | [3] | [4] | [5] | [6] | [7] | [8] | [9] | [10]

OC[C@H]1O[C@@H](O[C@H]2[C@H](O)[C@@H](O)[C@H](O)O[C@@H]2CO)[C@H](O)[C@@H](O)[C@H]1O
inactive: [1] | [2] | [3] | [4] | [5] | [6] | [7] | [8] | [9]

CCCCNCCCC
inactive: [1] | [2] | [3] | [4] | [5] | [6] | [7] | [8] | [9]

CN1CCN(N)CC1
inactive: [1] | [2] | [3] | [4] | [5] | [6] | [7] | [8] | [9]

CCCNC(C)(C)COC(=O)c1ccccc1
inactive: [1] | [2] | [3] | [4] | [5] | [6] | [7] | [8] | [9]

OCCN(CCO)CCN(CCO)CCO
inactive: [1] | [2] | [3] | [4] | [5] | [6] | [7] | [8] | [9]

O=C(Cl)c1cccc([N+](=O)[O-])c1
inactive: [1] | [2] | [3] | [4] | [5] | [6] | [7] | [8]

c1ccc(CN(CC2=NCCN2)c2ccccc2)cc1
inactive: [1] | [2] | [3] | [4] | [5] | [6] | [7] | [8] | [9] | [10]

COC(C)CCO (stereo unspecified)
inactive: [1] | [2] | [3] | [4] | [5] | [6] | [7] | [8] | [9] | [10]

CC(C)(C)c1ccc(OC(=O)c2ccccc2O)cc1
inactive: [1] | [2] | [3] | [4] | [5] | [6] | [7] | [8] | [9]

CCOc1ccc(NC(N)=O)cc1
inactive: [1] | [2] | [3] | [4] | [5] | [6] | [7] | [8] | [9]

CCC(=O)Nc1ccc(O)cc1
inactive: [1] | [2] | [3] | [4] | [5] | [6] | [7] | [8] | [9] | [10]

O=C(CCCl)NCc1ccccc1
inactive: [1] | [2] | [3] | [4] | [5] | [6] | [7] | [8]

CCOC(=O)[C@H](CCc1ccccc1)N[C@@H](C)C(=O)N1Cc2cc(OC)c(OC)cc2C[C@H]1C(=O)O
inactive: [1] | [2] | [3] | [4] | [5] | [6] | [7] | [8] | [9] | [10]

COc1cc(C)ccc1C(C)C
inactive: [1] | [2] | [3] | [4] | [5] | [6] | [7] | [8] | [9]

COC(=O)C(C)O (stereo unspecified)
inactive: [1] | [2] | [3] | [4] | [5] | [6] | [7] | [8] | [9] | [10]

COc1ccc(S(=O)(=O)Nc2nnc(CC(C)C)s2)cc1
inactive: [1] | [2] | [3] | [4] | [5] | [6] | [7] | [8] | [9] | [10]
